# Assay results reported in PubChem BioAssay.
# Entries with a potency or affinity are not part of this list. Unmarked numbers belong to inactive results.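 Rule for the calls: active = primary screen inhibitor hit that blocks the TRPC4 channel at some tested dose, yielding a dose curve; inactive = the rest.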
# Biological target: Short transient receptor potential channel 4 (Mus musculus) (UniProt Q9QUQ5)
# Test: block of DAMGO-driven TRPC4 calcium entry – cell-based, HEK293 TRPC4/mu-opioid, Fluo-4 calcium, dose response (AID 434942)
# Conditions: HEK293 TRPC4/mu-opioid cells, DAMGO-evoked Fluo-4 calcium ratio; series mostly up to 20 µM; ratio response (lower = inhibition): at the top concentration
# Short transient receptor potential channel 4 (Mus musculus), sequence (Q9QUQ5 whole entry, looked up): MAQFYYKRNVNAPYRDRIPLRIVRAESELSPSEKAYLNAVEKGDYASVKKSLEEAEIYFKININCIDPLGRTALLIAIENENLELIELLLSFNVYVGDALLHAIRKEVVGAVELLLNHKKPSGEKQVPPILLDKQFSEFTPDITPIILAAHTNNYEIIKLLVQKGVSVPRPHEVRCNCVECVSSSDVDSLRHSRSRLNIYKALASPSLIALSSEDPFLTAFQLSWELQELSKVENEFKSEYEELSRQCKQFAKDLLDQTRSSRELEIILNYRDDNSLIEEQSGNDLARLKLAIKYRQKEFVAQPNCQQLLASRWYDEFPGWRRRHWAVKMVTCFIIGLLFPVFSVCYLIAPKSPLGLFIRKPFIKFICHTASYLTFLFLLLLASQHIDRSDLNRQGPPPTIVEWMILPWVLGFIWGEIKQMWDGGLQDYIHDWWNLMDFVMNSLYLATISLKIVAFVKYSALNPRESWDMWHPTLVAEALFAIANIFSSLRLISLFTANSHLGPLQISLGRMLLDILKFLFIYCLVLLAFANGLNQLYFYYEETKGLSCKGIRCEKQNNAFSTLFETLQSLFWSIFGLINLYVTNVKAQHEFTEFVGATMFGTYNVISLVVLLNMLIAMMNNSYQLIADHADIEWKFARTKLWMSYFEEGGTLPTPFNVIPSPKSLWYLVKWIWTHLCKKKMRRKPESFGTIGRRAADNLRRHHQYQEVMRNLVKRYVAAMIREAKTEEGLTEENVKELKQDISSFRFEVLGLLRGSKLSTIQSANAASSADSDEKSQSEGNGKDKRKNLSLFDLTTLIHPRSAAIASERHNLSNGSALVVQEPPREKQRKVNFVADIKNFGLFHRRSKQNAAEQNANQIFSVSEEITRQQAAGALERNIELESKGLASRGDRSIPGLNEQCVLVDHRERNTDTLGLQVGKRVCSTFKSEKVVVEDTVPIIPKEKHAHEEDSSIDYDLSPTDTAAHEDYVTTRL
row,SMILES,ratio response (lower = inhibition)
1,O=C1/C(=C\c2cc(Cl)c(O)c(Cl)c2)SC(=S)N1Cc1ccccc1,54.8
2,COc1ccc(C(=O)NC(=S)NNC(=O)c2c(-c3ccccc3)noc2C)cc1,0.01
3,O=C(c1sc2ccccc2c1Cl)N(Cc1ccco1)C1CCS(=O)(=O)C1 (stereo not given),0.95
4,Cc1cc(-c2ccc(C)c(S(=O)(=O)NCCCN(Cc3ccccc3)C(C)C)c2)on1,-14.3
5,CCc1nc(NCCc2ccccn2)c2nnn(Cc3ccccc3F)c2n1,12.1
6,CN(C)CCCN(C(=O)c1ccc(S(=O)(=O)N2CCCc3ccccc32)cc1)c1nc2ccc(F)cc2s1,-8.67
7,CSCCC(NS(=O)(=O)c1ccc2c(c1)c(=O)n(C)c(=O)n2C)C(=O)NC1CCN(Cc2ccccc2)CC1 (stereo not given),56.9
8,CCC1(c2ccc(F)cc2)NC(=O)N(CC(=O)c2cc(C)n(C3CC3)c2C)C1=O (stereo not given),76.7
9,CN(C)CCCN(C(=O)c1ccc(C(=O)c2ccccc2)cc1)c1nc2ccc(F)cc2s1,-6.17
10,Cc1ccc(-n2cc(CNCC3CC(=O)N(C4CC4)C3)c(-c3cccc(C)c3)n2)cc1 (stereo not given),-12
11,CC1CCCN(CCCNC(=O)c2ccc3c(c2)N(Cc2ccccc2F)C(=O)c2ccccc2S3(=O)=O)C1 (stereo not given),76.8
12,Cc1nc(/N=C(\N)NC(=O)NC2CCCCC2)nc2ccccc12,10.9
13,COc1ccc(C(CNC(=O)c2cccc(NS(=O)(=O)c3ccc(C)c(F)c3)c2)N(C)C)cc1 (stereo not given),-2.73
14,CCN1CCN(c2ccc(S(=O)(=O)N3CCCCC3)cc2NC(=O)COc2ccccc2)CC1,35.4
15,CCCN(CCC)CCCNC(=O)C1CCN(S(=O)(=O)c2cccc3nsnc23)CC1,13
16,c1ccc(Nc2nc(Nc3ccccc3)nc(N3CCNCC3)n2)cc1,3.96
17,CN(C)C(CNc1ncnc2sc3c(c12)CCCC3)c1ccco1 (stereo not given),2.71
18,CC(=O)Nc1ccc(CN2CCCC(C(=O)c3cccc(C(F)(F)F)c3)C2)cc1 (stereo not given),-4.92
19,NCCCn1c(C(=O)c2cc(Cl)c(N)c(Cl)c2)c2ccccc2[n+]1[O-],8.53
20,CCN1CCN(c2c(Cl)cccc2NC(=O)c2ccc3nsnc3c2)CC1,99.5

row,SMILES,ratio response (lower = inhibition)
1,COc1ccc(-c2cc(C(=O)NCC(c3ccccc3)N(C)C)c3ccccc3n2)cc1OC (stereo not given),2.83
2,O=C(c1sc2ccccc2c1Cl)N(Cc1cccs1)C1CCS(=O)(=O)C1 (stereo not given),-6.8
3,O=S(=O)(c1ccccc1)c1nnn2c1nc(NC1CCN(Cc3ccccc3)CC1)c1cc(Cl)ccc12,59
4,CCCc1c(O)nc(SCCN(CCC)CCC)[nH]c1=O,89.7
5,O=C(CCc1ccccc1)NNC(=S)NC(=O)c1ccc(Cl)cc1,-34.9
6,CCCCN(C)CCCNC(=O)CN1N=C(c2ccc(Cl)cc2)CCC1=O,7.29
7,CC1(C)CC(=O)c2cc(C(=O)NCc3ccco3)c(=O)n(-c3ccc(Cl)cc3)c2C1,1.32
8,CCOC(=O)C1CCCN(C(c2ccccn2)c2c(C)[nH]c3ccccc23)C1 (stereo not given),84.8
9,O=C(Nc1nnc(-c2ccccc2Cl)o1)c1nc2ccccc2s1,-30.2
10,CCCCC(c1nnnn1CC1CCCO1)N1CCN(c2nc3ccccc3s2)CC1 (stereo not given),6.49
11,c1ccc2c(c1)CCN(c1ncnc3c1[nH]c1ccccc13)C2,1.9
12,COc1ccc(C(CNCC(=O)Nc2ccccc2F)N(C)C)cc1 (stereo not given),-6.83
13,O=S(=O)(c1ccc(Cl)cc1)N1CCN2CCCC2C1 (stereo not given),50.2
14,COc1cc(OC)c(CN2CCC(Cc3ccccc3)CC2)cc1Br,-4.6
15,CCOC(=O)C1(CCOc2ccccc2)CCN(Cc2ccc(NC(C)=O)cc2)CC1,-3.38
16,O=C(C1CCCN(Cc2ccccc2)C1)N1CCc2ccccc2C1 (stereo not given),5.79
17,Cc1csc2c(N3CCN(C(=S)Nc4ccc(F)cc4F)CC3)ncnc12,39.3
18,Cc1ccc(C2(O)CN(c3ccccc3C)C3=[N+]2CCS3)cc1 (stereo not given),-0.42
19,CCn1cc(CN2CCCC(C(=O)Nc3ccc(-c4nc5ccccc5[nH]4)cc3)C2)c(C)n1 (stereo not given),-3.49
20,CN(C)C(CNC(=S)Nc1cccc(Cl)c1)c1cccnc1 (stereo not given),-3.31
